Assay results: ChEMBL document CHEMBL1157539, “Thousands of chemical starting points for antimalarial lead identification” (Nature, 2010)
Over roughly 13,000 compounds, “IFI” has its median near 4; the highest 2% begin near 17. Shown is part of a subset that was picked to be rich in the highest values.

Assay: GSK_TCMDC: Inhibition Frequency Index (IFI). The number of non-kinase HTS assays where a compound showed > 50 % inhibition, expressed as a percentage of the number of such assays in which the compound was tested
Type: functional

| SMILES | IFI |
| --- | --- |
| CN(C)C(CNC(=O)c1cc(-c2ccncc2)c(-c2ccc(NC(=O)Nc3cccc(Cl)c3)cc2)o1)c1ccccc1 (stereo not drawn) | 8.11% |
| O=C(Nc1ccc(Cl)cc1)c1ccc(CN2CCCN(Cc3cccc(Cl)c3)CC2)cc1 | 8.66% |
| CC(C)(C)OC(=O)N[C@@H](Cc1ccccc1)C(=O)Nc1cccc(-c2cccc(NC(=O)[C@H](Cc3ccccc3)NC(=O)OC(C)(C)C)c2)c1 | 0.72% |
| COc1cccc(-c2ccc3ccnc(N)c3c2)c1 | 7.87% |
| CCOc1cc(C(=O)NC2CCN(Cc3ccccc3)C2)ccc1-c1nc2cc(Cl)ccc2[nH]1 (stereo not drawn) | 2.14% |
| CC(C)(C)c1ccc(C(=O)Nc2ccc3nc4c(c(N)c3c2)CCCC4)cc1 | 4.9% |
| O=C(Nc1ccc(Cl)c(Cl)c1)Nc1ccccc1N1CCNCC1 | 15% |
| COc1ccc(Nc2nccc(NCC(O)c3cccc(C(F)(F)F)c3)n2)cc1 (stereo not drawn) | 15.3% |
| OC(CNc1ccnc(Nc2ccccc2)n1)c1cccc(C(F)(F)F)c1 (stereo not drawn) | 12.2% |
| CCCCCCOc1ccc(C(=O)NCCCC2CCCN(CCCCCNC(=O)C=Cc3ccc(Cl)c(Cl)c3)C2)cc1 (stereo not drawn) | 6.87% |
| CC(Cc1ccc(OCCCCOc2ccccc2)cc1)NCCc1ccc(Oc2ccccc2)cc1 (stereo not drawn) | 18.2% |
| O=C(NCC1CCC(CNCCc2ccccc2)CC1)Nc1ccc(Cl)c(Cl)c1 (stereo not drawn) | 0.72% |
| NC(=O)COc1c(C2CCN(CCCCNC(=O)c3ccc(-c4ccc(Cl)cc4)c(O)c3)CC2)ccc2c1CCCC2 | 13.8% |
| Nc1nccc2ccc(-c3ccncc3)cc12 | 3% |
| CN1CCN(S(=O)(=O)c2cccc(Nc3nccc(N(C)c4ccc5c(c4)nc(NC(=O)c4cccs4)n5C)n3)c2)CC1 | 2.26% |
| CCc1c(CCNCCCCCCNC(C)Cc2ccc3c(c2CC)OCO3)ccc(OC)c1OC (stereo not drawn) | 10.7% |
| Cc1ccc(F)cc1-c1cc(N2CCCN(C(=O)c3ccc(Br)o3)CC2)ncn1 | 0% |
| O=C(NCC1Cc2cc(Oc3ccccc3)ccc2O1)c1ccc([N+](=O)[O-])o1 (stereo not drawn) | 17.9% |
| COc1ccc2c(=NN=Cc3ccccc3Cl)cc(C)[nH]c2c1 | 3.65% |
| CN1CCN(Cc2ccc(-c3ccc4ncnc(Nc5ccc(OCc6ccccc6)cc5)c4c3)o2)CC1 | 6.98% |
| O=C(Nc1ccc(-c2oc(C(=O)NCCc3cccc(Cl)c3)cc2-c2ccncc2)cc1)Nc1cccc(Cl)c1 | 2.78% |
| O=C(/C=C/c1ccc(Cl)c(Cl)c1)NCCCCCCN1CCN(C(=O)Nc2ccc(C(F)(F)F)cc2)CC1 | 7.03% |
| COc1cc(CNCCCCCCNCc2cc(OC)c(OC)c3ccccc23)c2ccccc2c1OC | 7.41% |

| SMILES | IFI |
| --- | --- |
| COc1cc(NC(=O)c2sc(-c3ccc(Cl)cc3)cc2NC(=O)c2cccnc2)ccc1OCCN1CCCC1 | 7.19% |
| CCCCCCN1CCCN(Cc2ccc(C(=O)Nc3ccc(C(C)C)cc3)cc2)CC1 | 19.7% |
| Cc1cccc2nc(-c3cccc(-c4ccc(NC(=O)Nc5cccc(C#N)c5)cc4)c3)[nH]c12 | 5% |
| CC(c1cccc(Nc2nccc(-c3c(-c4cccc(NC(=O)c5c(F)cccc5F)c4)nn4ccccc34)n2)c1)S(C)(=O)=O (stereo not drawn) | 6.31% |
| CC(CN(C)C)C(=O)Nc1ccc(-c2ccc(-c3nc4cc(C(F)(F)F)ccc4[nH]3)cc2)cc1 (stereo not drawn) | 3.6% |
| COC(=O)C(c1ccc(NC(=O)[C@H](CC(C)C)NC(=O)OC(C)(C)C)cc1)c1ccc(NC(=O)[C@H](CC(C)C)NC(=O)OC(C)(C)C)cc1 | 0% |
| Cc1cc(=O)[nH]c(-n2nc(C)cc2NC(=O)C(c2ccccc2)c2ccccc2)n1 | 10.4% |
| CCN1CCC(N(Cc2ccc(-c3ccc(C(F)(F)F)cc3)cc2)C(=O)Cn2c(SCc3ccc(F)cc3)nc(=O)c3c2CCC3)CC1 | 12.5% |
| COc1ccc(CC2(c3ccc(F)cc3)N=C(N)N(CCCc3ccc4c(c3)OCO4)C2=O)cc1 (stereo not drawn) | 6.45% |
| COc1ccc(CNC(=O)c2cnc3c(O)cccc3c2Nc2cccc(NC(=O)c3ccc(Cl)c(Cl)c3)c2)cc1 | 7.81% |
| CN1CC[C@@H](Oc2cc(NC(=O)Nc3ccc(Cl)c(C(F)(F)F)c3)ccc2Cl)C1 | 7.63% |
| Cc1ccc(NC(=O)Nc2ccccc2F)cc1-c1ccc(C(=O)Nc2ccncc2)cc1 | 26.4% |
| Nc1c(I)cc(C(=O)Nc2ccc3nc4c(c(N)c3c2)CCCC4)cc1I | 22.8% |
| Cc1cc(=O)[nH]c(-n2nc(C)cc2NC(=O)C2(c3ccc(Cl)cc3)CCCC2)n1 | 19.2% |
| CN1CCN(Cc2cccc(Nc3nccc(Nc4ccc(Oc5ccccc5)cc4)n3)c2)CC1 | 3.01% |
| O=c1[nH]ccc2nc(N[C@@H]3CCCNC3)nc(Nc3ccc(S(=O)(=O)N4CCOCC4)cc3)c12 | 0% |
| CC(C)N1CCN(C(CN2CCN(CCCOc3ccc4ccccc4c3)CC2)c2ccc(F)cc2)CC1 (stereo not drawn) | 9.85% |
| CCOC(=O)c1nc(-c2cccnc2)[nH]c1NC(=S)NCc1ccccc1 | 3.15% |
| CNCCCNCc1ccc(-c2ccc(F)c(Cl)c2)o1 | 2.78% |
| Cc1ccc(C(C(=O)Nc2ccc(N3CCNCC3)c(Cl)c2)c2ccccc2)cc1 (stereo not drawn) | 18.6% |
| COc1ccc(CNCc2cccc(-c3ccc(-c4nc5ccccc5[nH]4)s3)c2)cc1 | 7.69% |
| COc1ccc(-c2cccc(NC(=O)c3cccc(Cl)c3)c2)cc1CN1CCNCC1 | 6.93% |
| Clc1cc(Br)ccc1-c1ccc(CNCC2CCNCC2)o1 | 26.3% |

| SMILES | IFI |
| --- | --- |
| CN(C)Cc1cccc(-c2ccc(Nc3nccc(NCC(O)c4ccccc4)n3)cc2)c1 (stereo not drawn) | 17.2% |
| N#Cc1cccc(C(=O)Nc2cccc(-c3ccc(C(=O)Nc4cccnc4)cc3)c2)c1 | 7.46% |
| O=C(NCC1CCN(CCN2CCC(c3cn(CCO)c4ccccc34)CC2)CC1)c1ccc(-c2ccc(C(F)(F)F)cc2)cc1 | 10% |
| O=c1[nH]ccc2nc(N[C@@H]3CCNC3)nc(Nc3cccc(S(=O)(=O)N4CCOCC4)c3)c12 | 18.2% |
| CCN1CCC(N(Cc2ccc(-c3ccc(C(F)(F)F)cc3)cc2)C(=O)Cn2nc(C)c(=O)cc2SCc2ccc(F)cc2)CC1 | 19.6% |
| O=C(/C=C/c1ccc(Cl)c(Cl)c1)NCCCCCN1CCC(c2c[nH]c3c(-c4ccccc4)cccc23)CC1 | 8.09% |
| Cc1cccc2nc(-c3cccc(-c4cccc(NC(=O)C(C)CN(C)C)c4)c3)[nH]c12 (stereo not drawn) | 3.6% |
| Cc1ccc(NC(=O)c2ccc(Cl)cc2)cc1-c1ccc(C(=O)Nc2ccncc2)cc1 | 15.5% |
| OCC1CCN(Cc2cccc(-c3cccc(-c4nc5cc(C(F)(F)F)ccc5[nH]4)c3)c2)CC1 | 5.83% |
| O=C(NC(Nc1ccc([N+](=O)[O-])cc1)C(Cl)(Cl)Cl)c1ccc(Cl)cc1 (stereo not drawn) | 19.9% |
| O=C(Nc1ccc(C(=O)Nc2cccc(C3=NCCN3)c2)cc1)Nc1ccc(C2=NCCN2)cc1 | 3.57% |
| Nc1nc(O)c2c(n1)CCc1c(Br)cccc1-2 | 2.31% |
| COc1ccccc1C1CCN(C2CCC(NC(=O)/C=C/c3ccc(OC(F)(F)F)cc3)CC2)CC1 (stereo not drawn) | 11.7% |
| O=C(/C=C/c1ccc(Cl)c(Cl)c1)N1CCN(C(=O)Nc2cccc(C(F)(F)F)c2)CC1 | 24.2% |
| Nc1nccc2ccc(-c3ccnc(NCc4cccnc4)n3)cc12 | 5.56% |
| NC1CCCN(Cc2cccc(-c3ccc(-c4nc5cc(C(F)(F)F)ccc5[nH]4)cc3)c2)C1 (stereo not drawn) | 5.63% |
| NCC(NC(=O)c1ccc(-c2c[nH]c3ncccc23)s1)c1ccccc1 (stereo not drawn) | 16.1% |
| CCN(CC)CCCN(CCCN(CC)CC)c1cc(C)nc(Nc2ccc3cc(Br)ccc3c2)n1 | 4.35% |
| CS(=O)(=O)NCCCNCc1ccc(-c2ccc(-c3nc4cc(F)ccc4[nH]3)cc2)cc1 | 5.94% |
| COc1ccc(CCNCCCCCCNCCc2ccc(Cl)c3ccccc23)cc1OC | 9.42% |
| COc1cccc(C(O)CNc2ccnc(Nc3ccc(Cl)cc3)n2)c1 (stereo not drawn) | 19.8% |
| Cc1ccc(Nc2nccc(NCC(O)c3cccc(F)c3)n2)cc1 (stereo not drawn) | 9.71% |
